Hits are enriched below; roughly 7.3% of the tested compounds scored in any of these assays.
RORg inh = inhibitors of mouse ROR gamma transcriptional activity | Potency, µM (titrated, usually from 53.6 µM), for the others: at the highest dose activity change, negative = inhibition, actives largely listed as inhibitors | P51450 | 310,000 tested, 5.4% active | Drosophila S2 Gal4-RORgamma UAS-luciferase reporter, 20 h; also: nearly all actives have a fitted effect of over 60% in size
Target sequence (P51450 whole entry, looked up, the tested form may be a part): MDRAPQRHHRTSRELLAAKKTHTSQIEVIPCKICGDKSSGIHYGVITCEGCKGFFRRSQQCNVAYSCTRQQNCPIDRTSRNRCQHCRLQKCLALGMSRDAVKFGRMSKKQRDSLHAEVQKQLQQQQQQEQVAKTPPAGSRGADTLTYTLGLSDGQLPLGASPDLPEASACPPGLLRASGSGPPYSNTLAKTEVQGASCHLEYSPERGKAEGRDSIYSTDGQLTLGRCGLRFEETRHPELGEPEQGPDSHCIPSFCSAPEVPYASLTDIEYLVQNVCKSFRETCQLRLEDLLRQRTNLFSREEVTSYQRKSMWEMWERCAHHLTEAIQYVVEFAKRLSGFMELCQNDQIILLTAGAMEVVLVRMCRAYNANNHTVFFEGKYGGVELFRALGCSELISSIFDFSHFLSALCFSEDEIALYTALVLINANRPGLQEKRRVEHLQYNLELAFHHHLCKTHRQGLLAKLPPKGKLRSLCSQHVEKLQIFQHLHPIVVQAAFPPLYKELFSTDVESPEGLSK
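In this cell-based reporter format, copper sulfate (700 uM final) drives Gal4–ROR gamma fusion expression from a metallothionein promoter in Drosophila Schneider cells; compounds preincubated 1 hr, reporter read after 20 hr at ambient temperature.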
VP16 counter = counter-screen for ROR gamma inhibitors: Gal4-VP16 reporter | 310,000 tested, 3.5% active | Potency, µM (top dose mostly 53.6 µM), for inactives: at the highest dose activity, negative = inhibition, actives largely listed as inhibitors | Drosophila S2 Gal4-VP16 UAS-luciferase, luminescence, 20 h;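 also: Gal4-VP16 expression switched on by copper sulfate through the metallothionein promoter; nearly all actives have a fitted effect of over 50% in size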
Tau fibril ThT = blocks human tau fibril formation measured by thioflavin T; P10636; recombinant tau K18 P301L, heparin-induced fibrillization, ThT fluorescence; Potency, µM (titrated, usually from 57.4 µM), for inactives: top-dose activity, negative = inhibition, most hits filed as inhibitors; 270,000 tested, 2.1% active; AID 1460; also: nearly all actives have a fitted effect of over 55% in size
Target sequence (P10636 561-689 P618L limits assumed): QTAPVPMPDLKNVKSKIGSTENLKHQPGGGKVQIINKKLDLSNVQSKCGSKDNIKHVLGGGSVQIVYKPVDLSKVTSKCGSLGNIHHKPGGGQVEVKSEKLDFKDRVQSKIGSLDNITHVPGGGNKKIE
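Recombinant human tau K18 fragment […] carrying P301L, 15 uM unlabeled plus 0.24 uM Alexa 594-labeled, was fibrillized with 20 uM heparin in 100 mM sodium acetate pH 7 for 6 hr at 37 C; 30 uM ThT fluorescence read after 1 hr.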
Tau fluor cs = counter-screen for tau fibril formation inhibitors; tau K18 P301L Alexa594 fluorescence, heparin fibrillization; Potency, µM (titrated, usually from 57.7 µM), inactives show at the highest dose activity change, negative = decrease; 280,000 tested, 0.93% active; also: nearly all actives have a fitted effect of over 55% in size
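Human tau K18 P301L (15 uM unlabeled, 0.24 uM Alexa 594-labeled) in 100 mM sodium acetate pH 7 with 20 uM heparin, 6 hr at 37 C. ThT 30 uM added, 1 hr ambient; Alexa 594 FP and total fluorescence read at 555/632 nm.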
Tau fibril FP = blocks human tau fibril formation measured by polarization; Potency, µM (titrated, usually from 57.7 µM), without a hit: at the highest dose activity, negative = inhibition, actives largely listed as inhibitors; P10636; AID 1468; 280,000 tested, 0.39% active; K18 P301L tau heparin fibrillization, Alexa594 FP, 6 h; also: nearly all actives have a fitted effect of over 55% in size
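Read-out: fluorescence polarization of Alexa 594-labeled tau (0.24 uM), 555 nm excitation, 632 nm emission. Mixtures held 15 uM unlabeled K18 P301L, compound and 20 uM heparin, pH 7 acetate buffer, incubated 6 hr at 37 C.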
Numbers without * were called inactive; ? = inconclusive; . = not tested or not shown; [ ] = dose if it differs, or a comment. Calls follow the shape of the dose curve; as a rule, active = well fitted curve in the direction sought with a large enough effect; inconclusive = small, poorly fitted or top-dose-only effect, or another doubt; inactive = no such curve, though single readings can be large; an effect the other way counts as inactive or inconclusive. % is scaled to controls: 0 for no effect and ±100 for the full control effect; potency is read from the fitted curve at half-maximal effect.

SMILES | RORg inh | VP16 counter | Tau fibril ThT | Tau fluor cs | Tau fibril FP
CCOc1ccc(N=C2NC(=O)CS2)cc1 | -1.9% | 2.6% | . | . | .
CCc1cc(C(=O)N2CCCC(CO)(Cc3ccc(F)cc3)C2)n(C)n1 (centres undefined) | -3.8% | -2.4% | . | . | .
O=C1C2C3C=CC(C3)C2C(=O)N1/N=C/c1ccc(-c2ccccc2[N+](=O)[O-])o1 (centres undefined) | ? | 3.2% | ? | -12.5% | 5.5%
Cc1ccccc1-c1cc(C(=O)Nc2nc3c(s2)CCCC3)c2ccccc2n1 | 10µM* | -17.9% | -14.9% | -10.9% | -0.4%
Cc1ccc2nc(-c3ccc(NC(=O)C4CCCO4)cc3)[nH]c2c1 (centres undefined) | 6.31µM* | 7.08µM* | -8.9% | -13.2% | 3.1%
Cc1ccc(C(=O)NNc2c3ccccc3nc3ccccc23)cc1 | 5.7% | ? | 3.16µM* | 11.2µM*[quencher] | ?
COc1ccccc1Oc1nc2c(C)cccn2c(=O)c1/C=C(\C#N)c1nc2ccccc2[nH]1 | . | . | -10.7% | -14.4% | ?
CN1CCc2c(sc(/N=C/c3c[nH]c4ccccc34)c2C#N)C1 | 26.2% | -16.4% | 14.1µM* | ? | ?
CCNC(=O)CC1C(=O)N(c2ccc(C)cc2)C(=O)N1Cc1ccc(C)cc1 (centres undefined) | . | . | -1.7% | -5.9% | -10.8%
FC(F)(F)c1ccc(Cl)c(N/N=C/c2ccc(N3CCOCC3)s2)c1 | -2.0% | 0.8% | ? | 12.6µM*[quencher] | 10.7%
Cc1ccc(C(=O)NC(=S)N2CCN(C)CC2)cc1 | 0.0% | 7.08µM* | -9.5% | -4.1% | -1.0%
CC1CCC(C(C)C)C(OC(=O)Cn2c(-c3ccccc3)[n+](C)c3ccccc32)C1 (centres undefined) | ? | 6.31µM* | -7.8% | 5.2% | -13.6%
C#C[C@@]1(O)CCC2C3CCc4cc(O)ccc4C3CC[C@@]21C (some centres undefined) | -0.5% | 0.3% | -15.4% | -22.0% | 5.3%
CC(NC(=S)NCc1ccccc1)C12CC3CC(CC(C3)C1)C2 (centres undefined) | 2.82µM* | ? | 4.6% | -18.4% | -15.3%
CCc1cccc(-n2c(=O)c3cccnc3n2CC(=O)Nc2c(C)cc(C)cc2C)c1 | . | . | 8.2% | -4.7% | -2.6%
O=c1[nH]cc(-c2ccc(Br)cc2)n1Cc1ccccc1 | -6.8% | -1.3% | . | . | .
S=c1[nH]nc(C2CC2c2ccc(Cl)cc2)n1-c1ccc(Cl)cc1 (centres undefined) | 2.24µM* | ? | ? | -27.6% | 9.1%
N#Cc1cnn(-c2nc3sc4c(c3c(=O)[nH]2)CCCC4)c1N | 2.82µM* | -13.6%[0.365 µM] | ? | -1.7% | 7.0%
Cc1cc(C)cc(NC(=S)NCc2ccc3[nH]c4c(c3c2)CCCC4)c1 | 2.51µM* | 7.08µM* | ? | 10µM*[quencher] | ?
COc1cccc(/C=N/NC(=O)c2ccc(OCc3cccc(Br)c3)cc2)c1 | 14.1µM* | -0.6% | -8.6% | -9.1% | 3.7%
Cc1ccc(CCS(=O)(=O)c2ccc(C(C)(C)C)cc2)cn1 | ? | -24.9% | . | . | .
COc1ccc(/C=N/Nc2nc(=O)[nH]nc2C)cc1OC | 11.2µM* | 7.9% | -16.7% | -3.7% | 0.4%
CS(=O)(=O)N1CCN(c2ccccc2NC(=S)NC(=O)c2cccs2)CC1 | 11.2µM* | -19.3% | -16.4% | ? | -8.2%
COc1ccccc1Nc1nc(-c2ccccc2)nc2ccccc12 | -20.0% | -6.9% | -1.7% | ? | ?
COc1ccc2[nH]c3c(NCc4ccco4)ncnc3c2c1 | ? | 3.1% | ? | ? | ?
SMILES | RORg inh | VP16 counter | Tau fibril ThT | Tau fluor cs | Tau fibril FP
CC(=O)Nc1csc2ccccc12 | 21.5% | 18.8% | -4.4% | 1.5% | -1.0%
CCC(=Nc1ccc(N)cc1)C1=C(O)C(C(=O)OC)C(C)(C)CC1=O (centres undefined) | -38.9% | -1.5% | 7.08µM* | ? | 14.1µM*
Cc1ccc(NC(=O)/C(C#N)=C\c2ccc(Cl)cc2Cl)cc1C | . | . | -17.7% | -2.7% | -5.6%
O=C(CSc1nc2ccccc2c(=O)n1CC1CCCO1)Nc1ccccc1Cl (centres undefined) | -14.8% | 1.1% | . | . | .
Cc1ccc(C)c(NC(=S)N/N=C2/CCCCc3ccccc32)c1 | 1.58µM* | 6.31µM* | -2.7% | -12.6% | 10.4%
Cc1ccc(-c2csc(N3C(=N)SCC3=O)n2)cc1 | -26.9% | -20.8% | -3.0% | 9.1% | 5.1%
CCCN1C(=O)/C(=C/c2c(N3CCNC(=O)C3CC(=O)OC)nc3c(C)cccn3c2=O)SC1=S (centres undefined) | 26.2% | -6.9% | 5.62µM* | -19.6% | -1.6%
CCCOCc1cc(CN2CCN(c3ccccc3OC)CC2)c(O)c2ncccc12 | . | . | ? | ? | -0.6%
CC1CCCC2(C1)NC(=S)c1c(sc3c1CCCC3)N2 (centres undefined) | 31.6µM* | ? | 17.8µM* | ? | ?
CCCCN(CC)CCCn1cnc2c([nH]c3ccc(Cl)cc32)c1=O | . | . | -2.7% | -13.8% | -9.8%
CC(C)C[C@H](NC(=O)c1nc[nH]c1C(=O)NCC(=O)OCc1ccccc1)C(=O)OC(C)(C)C | 12.6µM* | ? | . | . | .
Cc1cccc(N2CC(C(=O)Nc3nccs3)CC2=O)c1C (centres undefined) | 2.3% | -12.7% | . | . | .
N#CC1=C(N)SC(N)=C(C#N)C1CCc1ccccc1 | 7.94µM* | ? | ? | -20.2% | -7.3%
COC(=O)C(Cc1ccc(O)cc1)NC(=O)c1ccccc1 (centres undefined) | 2.24µM* | ? | -13.8% | -6.4% | -2.0%
COc1ccc(OCc2nc3ccccc3n2Cc2ccc(C(C)(C)C)cc2)cc1 | . | . | -14.3% | -21.4% | 6.5%
Cc1c(Cl)cccc1N=Cc1ccc([N+](=O)[O-])s1 | ? | 20µM* | ? | -26.7% | -6.1%
Fc1ccc(-c2n[nH]c(=S)n2Cc2ccccc2)cc1 | 2.82µM* | 11.2µM* | . | . | .
Cc1[nH]c2ccccc2c1C(=O)C(=O)NC1CC(=O)N(c2cccc(F)c2)C1 (centres undefined) | . | . | 1.5% | -5.7% | -10.5%
O=[N+]([O-])c1ccc(N/N=C/c2sc(N3CCOCC3)nc2-c2ccccc2)c(S(=O)(=O)Nc2ccc(Cl)cc2)c1 | ? | 3.16µM* | ? | ? | 14.9%
Cn1cccc1-c1cc(C(=O)N/N=C/C=C/c2ccccc2)[nH]n1 | 5.01µM* | ? | -13.5% | -17.6% | -4.5%
CCCn1c(=O)sc2cc(NC(=O)COc3ccc(Cl)cc3)ccc21 | . | . | -11.8% | ? | -11.1%
Cc1cccc(NC(=O)CN2C(=S)NC(C)(C)CC2C)c1C (centres undefined) | ? | ? | -4.4% | -7.8% | -1.9%
CC(C)Oc1ccccc1-c1nc(SCC(=O)c2ccc(F)cc2)n[nH]1 | . | . | -14.7% | -29.7% | -3.5%
CC(=O)Nc1ccc(S(=O)(=O)NNC2=NS(=O)(=O)c3ccccc32)cc1 | 10µM* | -24.3% | -3.4% | -1.9% | 1.4%
Cc1cccc(C[C@H](C(=O)O)N2C(=O)c3ccc(C(=O)O)cc3C2=O)c1 | 3.5% | 3.3% | . | . | .

Bioassay records: PubChem, National Center for Advancing Translational Sciences (NCATS)
